Data from PubChem BioAssay (NCI).
This is part of a sample that, as a whole, favours compounds with a hit. Of some 79,000 tested, about 15% had one in any assay. Calls of active or inactive are those of the source. No stated cut-off is given here; in the data, active means growth inhibition above about 70%; inactive means the rest.

Key:
[1] = NCI Yeast Anticancer Drug Screen. Data for the rad52 strain (AID 147);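 further: 0% = growth of vehicle-treated control cultures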; settings: S. cerevisiae rad52 mutant growth inhibition, active compounds read high
How it was run: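 The repair-mutant yeast strain was incubated with compounds, then growth was read and inhibition derived relative to vehicle.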

[2] = NCI Yeast Anticancer Drug Screen. Data for the wt1 strain (AID 149);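 further: 0% = growth of vehicle-treated wt1 cultures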; settings: S. cerevisiae wt1 strain (SPY 50644) growth inhibition, active compounds read high
How it was run: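 Vehicle-normalised growth inhibition; strain wt1; compound exposure.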

[3] = NCI Yeast Anticancer Drug Screen. Data for the rad50EPP+ strain (AID 151);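 further: 0% = growth of vehicle-treated control cultures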; settings: S. cerevisiae rad50 mutant strain, active compounds read high
How it was run: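 Vehicle-normalised growth inhibition; rad50EPP+ yeast strain, altered in DNA damage repair, compound-treated.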

[4] = NCI Yeast Anticancer Drug Screen. Data for the mgt1 strain (AID 153); settings: S. cerevisiae mgt1 mutant growth inhibition, active compounds read high
How it was run: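 Vehicle-normalized growth inhibition is determined in mgt1 yeast, a strain selected for a defined alteration in DNA repair or cell cycle control.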

[5] = NCI Yeast Anticancer Drug Screen. Data for the rad50 strain (AID 155);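 further: 0% = growth of vehicle-only cultures of the same strain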; settings: S. cerevisiae rad50 strain growth inhibition, active compounds read high
How it was run: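 A DNA repair-deficient yeast mutant serves as the test organism; compound-induced growth inhibition is calculated against vehicle-treated cells.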

[6] = NCI Yeast Anticancer Drug Screen. Data for the mec2-1 strain (AID 157); settings: S. cerevisiae mec2-1 strain, active compounds read high
How it was run: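 Mutant yeast (mec2-1) grown with compound; growth inhibition relative to vehicle control reported.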

[7] = NCI Yeast Anticancer Drug Screen. Data for the rad14 strain (AID 159);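 further: 0% = growth of vehicle-treated control cultures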; settings: S. cerevisiae rad14 strain growth inhibition, active compounds read high
How it was run: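 Vehicle-treated cultures served as the baseline for growth inhibition of a DNA repair-mutant yeast strain exposed to each compound.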

[8] = NCI Yeast Anticancer Drug Screen. Data for the sgs1 mgt1 strain (AID 161);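 further: 0% = growth of cultures given vehicle only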; settings: S. cerevisiae sgs1 mgt1 strain, active compounds read high
How it was run: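 Growth of a repair-deficient yeast mutant was monitored after compound treatment and expressed as inhibition relative to vehicle-treated cultures.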

[9] = NCI Yeast Anticancer Drug Screen. Data for the CLN2oe strain (AID 163);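 further: 0% = growth of vehicle-only control cultures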; settings: S. cerevisiae CLN2oe strain, active compounds read high
How it was run: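 Compounds are applied to yeast harbouring a defined cell-cycle control change; reduced growth compared with vehicle-treated controls gives the value.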

[10] = NCI Yeast Anticancer Drug Screen. Data for the cln2 rad14 strain (AID 165);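 further: 0% = growth equal to vehicle treated cultures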; settings: S. cerevisiae cln2 rad14 strain, active compounds read high
How it was run: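 Readout is yeast growth inhibition versus vehicle-treated controls, using a strain with cln2 and rad14 alterations exposed to compound.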

[11] = NCI Yeast Anticancer Drug Screen. Data for the bub3 strain (AID 167); settings: S. cerevisiae bub3 mutant strain, active compounds read high
How it was run: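 Inhibition values come from growth of compound-treated mutant yeast normalised to vehicle-treated controls.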

[12] = NCI Yeast Anticancer Drug Screen. Data for the wt2 strain (AID 169);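 further: 0% = growth of vehicle-treated yeast cultures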; settings: S. cerevisiae wt2 strain growth inhibition, active compounds read high
How it was run: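 Against vehicle-treated controls, the growth of yeast exposed to each compound was compared, and the inhibition was recorded.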

[13] = NCI Yeast Anticancer Drug Screen. Data for the sgs1 strain (AID 173);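 further: 0% = growth of vehicle-only control cultures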; settings: S. cerevisiae sgs1 mutant, active compounds read high
How it was run: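 Each compound was added to cultures of the altered yeast strain. Growth was recorded, and inhibition was derived by comparison with vehicle controls.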

[14] = NCI Yeast Anticancer Drug Screen. Data for the mlh1 rad18 strain (AID 175); settings: S. cerevisiae mlh1 rad18 strain growth inhibition, active compounds read high
How it was run: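 Genetically defined yeast (DNA repair-deficient) exposed to compounds; growth inhibition determined relative to vehicle.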

[15] = NCI Yeast Anticancer Drug Screen. Data for the mlh1 strain (AID 171);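 further: 0% = growth of vehicle-treated control cultures of the same strain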; settings: S. cerevisiae mlh1 strain growth inhibition, active compounds read high
How it was run: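 Measured: yeast growth. Reference: vehicle-treated controls. Organism: strain with a defined alteration affecting DNA damage repair or cell cycle control, treated with compound.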

[16] = NCI Yeast Anticancer Drug Screen. Data for the rad18 strain (AID 177); settings: S. cerevisiae rad18 mutant growth inhibition, active compounds read high
How it was run: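 Vehicle-treated cultures served as the baseline for scoring compound-induced growth inhibition in DNA-repair-mutant yeast.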

[17] = at 5.0 µM (retest, dose inferred, filed as 0.5)
[18] = at 50.0 µM (retest, dose inferred, filed as 5.0)

Measured: growth inhibition

O=C1C=CC(=O)C1(Br)Br
inactive: [1]; at 1.2 µM 7% | [1]; at 3.7 µM 24% | [1]; at 11.0 µM 62% | [2]; at 1.2 µM -1% | [2]; at 3.7 µM 0% | [2]; at 11.0 µM 8% | [2]; at 33.0 µM 66% | [3]; at 1.2 µM 2% | [3]; at 3.7 µM 15% | [3]; at 11.0 µM 33% | [4]; at 1.2 µM 1% | [4]; at 3.7 µM -4% | [4]; at 11.0 µM 25% | [5]; at 1.2 µM 4% | [5]; at 3.7 µM 24% | [5]; [17] 21% | [5]; at 11.0 µM 65% | [6]; at 1.2 µM 1% | [6]; at 3.7 µM 5% | [6]; [17] 3% | [6]; at 11.0 µM 23% | [7]; at 1.2 µM 1% | [7]; at 3.7 µM 13% | [7]; at 11.0 µM 28% | [8]; [17] 54% | [9]; at 1.2 µM -5% | [9]; at 3.7 µM 3% | [9]; at 11.0 µM 18% | [10]; [17] 11% | [11]; at 1.2 µM 3% | [11]; at 3.7 µM 3% | [11]; [17] 28% | [11]; at 11.0 µM 18% | [12]; at 1.2 µM -4% | [12]; at 3.7 µM -4% | [12]; at 11.0 µM 24% | [13]; at 1.2 µM -13% | [13]; at 3.7 µM -14%
active: [1]; at 33.0 µM 95% | [1]; at 100.0 µM 99% | [2]; at 100.0 µM 99% | [3]; at 33.0 µM 71% | [3]; at 100.0 µM 99% | [4]; at 33.0 µM 91% | [4]; at 100.0 µM 99% | [5]; at 33.0 µM 94% | [5]; [18] 99% | [5]; at 50.0 µM 99.6% | [5]; at 100.0 µM 99% | [6]; at 33.0 µM 77% | [6]; [18] 100% | [6]; at 50.0 µM 99.8% | [6]; at 100.0 µM 99% | [7]; at 33.0 µM 88% | [7]; at 100.0 µM 99% | [8]; [18] 99% | [8]; at 50.0 µM 99.2% | [9]; at 33.0 µM 75% | [9]; at 100.0 µM 98% | [10]; [18] 99% | [10]; at 50.0 µM 99.2% | [11]; at 33.0 µM 95% | [11]; [18] 99% | [11]; at 50.0 µM 99.4% | [11]; at 100.0 µM 99% | [12]; at 33.0 µM 97% | [12]; at 100.0 µM 99% | [13]; at 11.0 µM 75% | [13]; at 33.0 µM 99% | [13]; at 100.0 µM 99% | [14]; [17] 78% | [14]; [18] 99% | [14]; at 50.0 µM 99.2%

O=[N+]([O-])O.[NH-]C1CCCCC1[NH-].[NH-]C1CCCCC1[NH-].[NH-]C1CCCCC1[NH-].[OH-].[OH-].[OH-].[Pt+4].[Pt+4].[Pt+4] (stereo unspecified)
inactive: [1]; at 1.2 µM -29% | [1]; at 3.7 µM -36% | [1]; at 11.0 µM -51% | [1]; at 33.0 µM -26% | [1]; at 100.0 µM -25% | [2]; at 1.2 µM -15% | [2]; at 3.7 µM -12% | [2]; at 11.0 µM -14% | [2]; at 33.0 µM -14% | [2]; at 100.0 µM -3% | [3]; at 1.2 µM -28% | [3]; at 3.7 µM -26% | [3]; at 11.0 µM -19% | [3]; at 33.0 µM -28% | [3]; at 100.0 µM -31% | [4]; at 1.2 µM -14% | [4]; at 3.7 µM -15% | [4]; at 11.0 µM -19% | [4]; at 33.0 µM -12% | [4]; at 100.0 µM -7% | [5]; at 1.2 µM -6% | [5]; at 3.7 µM -14% | [5]; [17] 17% | [5]; at 11.0 µM -14% | [5]; at 33.0 µM -2% | [5]; [18] 20% | [5]; at 50.0 µM 50.8% | [5]; at 100.0 µM -11% | [6]; at 1.2 µM 12% | [6]; at 3.7 µM -6% | [6]; [17] 16% | [6]; at 11.0 µM 0% | [6]; at 33.0 µM 4% | [6]; [18] 14% | [6]; at 50.0 µM -15.5% | [6]; at 100.0 µM 63% | [7]; at 1.2 µM -5% | [7]; at 3.7 µM -16% | [7]; at 11.0 µM -33% | [7]; at 33.0 µM -5% | [7]; at 100.0 µM -10% | [8]; [17] 27% | [8]; [18] 45% | [8]; at 50.0 µM -22.4% | [10]; [17] 12% | [10]; [18] 21% | [10]; at 50.0 µM -7.35% | [11]; at 1.2 µM -4% | [11]; at 3.7 µM -9% | [11]; [17] 20% | [11]; at 11.0 µM -14% | [11]; at 33.0 µM -14% | [11]; [18] 25% | [11]; at 50.0 µM -32% | [11]; at 100.0 µM -9% | [12]; at 1.2 µM -46% | [12]; at 3.7 µM -58% | [12]; at 11.0 µM -55% | [12]; at 33.0 µM -51% | [12]; at 100.0 µM -36% | [15]; at 1.2 µM 2% | [15]; at 3.7 µM -10% | [15]; at 11.0 µM -6% | [15]; at 33.0 µM -13% | [15]; at 100.0 µM 12% | [13]; at 1.2 µM -22% | [13]; at 3.7 µM -30% | [13]; at 11.0 µM -19% | [13]; at 33.0 µM 6% | [13]; at 100.0 µM 8% | [14]; [17] 40% | [14]; at 50.0 µM 28.6% | [16]; at 1.2 µM -21% | [16]; at 3.7 µM 2% | [16]; at 11.0 µM 18% | [16]; at 33.0 µM 54%
active: [14]; [18] 71% | [16]; at 100.0 µM 82%
